In PubChem BioAssay AID1159580 (chemical genetic matrix, 2015):
In all, about 5,500 compounds went through this assay and about 2,000 (36%) were called active. Another 18% or so got no clear call; they are omitted. Rule as the data show it: active = normalized growth mostly below about 0.91 (no sharp cut-off); inconclusive = no clear call, values can overlap the other calls; inactive = mostly above about 0.92. Some of the results follow.

Assay: chemical genetic growth profiling, strain panel (AID 1159580);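 also: tested at 20 µM; growth read once vehicle control cultures reached saturation at 30 °C; 1 = growth at the plate median or of vehicle wells; lower values mean less growth of the strain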
Conditions: growth OD

Measured: normalized growth

O=C(O)C1=C[C@@H](O)[C@@H](O)[C@H](O)C1
inactive: S. cerevisiae deletion strains, locus YJR043C, strain POL32, active compounds read low 1.02 | S. cerevisiae deletion strains, locus YJR066W, strain TOR1, active compounds read low 0.928 | S. cerevisiae deletion strains, locus YJR075W, strain HOC1, active compounds read low 1.01 | S. cerevisiae deletion strains, locus YKL009W, strain mrt4, active compounds read low 1 | S. cerevisiae deletion strains, locus YKL068W, active compounds read low 1 | S. cerevisiae deletion strains, locus YKL085W, strain MDH1 (second series), active compounds read low 1.01 | S. cerevisiae deletion strains, locus YKL085W, strain MDH1, active compounds read low 1.01 | S. cerevisiae deletion strains, locus YKL160W, strain elf1, active compounds read low 0.987 | S. cerevisiae deletion strains, locus YKR001C, strain vps1, active compounds read low 1.07 | S. cerevisiae deletion strains, locus YKR026C, strain gcn3, active compounds read low 0.999 | S. cerevisiae deletion strains, locus YKR091W, strain srl3, active compounds read low 0.969 | S. cerevisiae deletion strains, locus YLL001W, strain dnm1, active compounds read low 0.995 | S. cerevisiae deletion strains, locus YLL026W, active compounds read low 0.975 | S. cerevisiae deletion strains, locus YLL041C, strain sdh2, active compounds read low 0.978 | S. cerevisiae deletion strains, locus YLR027C, strain aat2, active compounds read low 0.996 | S. cerevisiae deletion strains, locus YLR039C, strain RIC1, active compounds read low 1.1 | S. cerevisiae deletion strains, locus YLR058C, strain SHM2, active compounds read low 1.01 | S. cerevisiae deletion strains, locus YLR102C, strain apc9, active compounds read low 1.01 | S. cerevisiae deletion strains, locus YLR113W, strain HOG1, active compounds read low 1.01 | S. cerevisiae deletion strains, locus YLR221C, strain rsa3, active compounds read low 0.982 | S. cerevisiae deletion strains, locus YLR258W, strain gsy2, active compounds read low 0.974 | S. cerevisiae deletion strains, locus YLR262C, strain YPT6 (second series), active compounds read low 0.952 | S. cerevisiae deletion strains, locus YLR262C, strain YPT6, active compounds read low 1.13 | S. cerevisiae deletion strains, locus YLR268W, strain sec22, active compounds read low 1.05 | S. cerevisiae deletion strains, locus YLR320W, strain mms22, active compounds read low 0.985 | S. cerevisiae deletion strains, locus YLR330W, strain CHS5, active compounds read low 1.01 | S. cerevisiae deletion strains, locus YLR342W, strain FKS1 (second series), active compounds read low 1.05 | S. cerevisiae deletion strains, locus YLR342W, strain FKS1, active compounds read low 0.985 | S. cerevisiae deletion strains, locus YLR357W, strain rsc2, active compounds read low 0.973 | S. cerevisiae deletion strains, locus YLR370C, strain arc18, active compounds read low 0.994 | S. cerevisiae deletion strains, locus YLR371W, strain rom2, active compounds read low 1.02 | S. cerevisiae deletion strains, locus YLR384C, strain iki3, active compounds read low 0.979 | S. cerevisiae deletion strains, locus YLR418C, strain cdc73, active compounds read low 0.986 | S. cerevisiae deletion strains, locus YML016C, strain PPZ1, active compounds read low 1.02 | S. cerevisiae deletion strains, locus YML032C, strain rad52, active compounds read low 0.993 | S. cerevisiae deletion strains, locus YML120C, strain ndi1, active compounds read low 0.982 | S. cerevisiae deletion strains, locus YML124C, strain tub3, active compounds read low 1 | S. cerevisiae deletion strains, locus YMR058W, strain fet3, active compounds read low 0.973 | S. cerevisiae deletion strains, locus YMR078C, strain ctf18, active compounds read low 1.01 | S. cerevisiae deletion strains, locus YMR125W, strain sto1, active compounds read low 0.968 | S. cerevisiae deletion strains, locus YMR129W, active compounds read low 0.986 | S. cerevisiae deletion strains, locus YMR205C, strain PFK2, active compounds read low 0.984 | S. cerevisiae deletion strains, locus YMR223W, strain ubp8, active compounds read low 0.987 | S. cerevisiae deletion strains, locus YMR231W, strain pep5, active compounds read low 0.967 | S. cerevisiae deletion strains, locus YMR263W, strain SAP30, active compounds read low 1.02 | S. cerevisiae deletion strains, locus YMR307W, strain GAS1, active compounds read low 1.04 | S. cerevisiae deletion strains, locus YNL067W, strain RPL9B, active compounds read low 1.01 | S. cerevisiae deletion strains, locus YNL071W, strain lat1, active compounds read low 0.982 | S. cerevisiae deletion strains, locus YNL183C, strain NPR1, active compounds read low 0.962 | S. cerevisiae deletion strains, locus YNL209W, strain ssb2, active compounds read low 0.983 | S. cerevisiae deletion strains, locus YNL233W, strain BNI4, active compounds read low 1.03 | S. cerevisiae deletion strains, locus YNL248C, strain rpa49, active compounds read low 0.965 | S. cerevisiae deletion strains, locus YNL250W, strain rad50, active compounds read low 1.03 | S. cerevisiae deletion strains, locus YNL271C, strain bni1, active compounds read low 1.01 | S. cerevisiae deletion strains, locus YNL298W, strain CLA4, active compounds read low 1.01 | S. cerevisiae deletion strains, locus YNL307C, strain MCK1, active compounds read low 1.02 | S. cerevisiae deletion strains, locus YNL322C, strain KRE1 (second series), active compounds read low 0.986 | S. cerevisiae deletion strains, locus YNR049C, strain mso1, active compounds read low 0.989 | S. cerevisiae deletion strains, locus YNR052C, strain pop2, active compounds read low 1.01 | S. cerevisiae deletion strains, locus YOL012C, strain htz1 0.985 | S. cerevisiae deletion strains, locus YOL147C, strain pex11, active compounds read low 0.993 | S. cerevisiae deletion strains, locus YOR001W, strain rrp6, active compounds read low 0.993 | S. cerevisiae deletion strains, locus YOR061W, strain CKA2, active compounds read low 1.01 | S. cerevisiae deletion strains, locus YOR069W, strain VPS5, active compounds read low 1.01 | S. cerevisiae deletion strains, locus YOR070C, strain gyp1, active compounds read low 0.996 | S. cerevisiae deletion strains, locus YOR080W, strain dia2, active compounds read low 0.99 | S. cerevisiae deletion strains, locus YOR083W, strain WHI5, active compounds read low 0.982 | S. cerevisiae deletion strains, locus YOR106W, strain vam3, active compounds read low 0.972 | S. cerevisiae deletion strains, locus YOR136W, strain idh2, active compounds read low 1.01 | S. cerevisiae deletion strains, locus YOR144C, strain elg1, active compounds read low 1 | S. cerevisiae deletion strains, locus YOR184W, strain ser1, active compounds read low 1.02 | S. cerevisiae deletion strains, locus YOR231W, strain MKK1, active compounds read low 0.981 | S. cerevisiae deletion strains, locus YOR265W, strain rbl2, active compounds read low 0.977 | S. cerevisiae deletion strains, locus YOR270C, strain vph1, active compounds read low 0.969 | S. cerevisiae deletion strains, locus YOR290C, strain snf2, active compounds read low 0.988 | S. cerevisiae deletion strains, locus YOR316C, strain cot1, active compounds read low 0.996 | S. cerevisiae deletion strains, locus YPL051W, strain arl3, active compounds read low 0.977 | S. cerevisiae deletion strains, locus YPL078C, strain atp4, active compounds read low 0.987 | S. cerevisiae deletion strains, locus YPL106C, strain sse1, active compounds read low 0.973 | S. cerevisiae deletion strains, locus YPL240C, strain hsp82, active compounds read low 0.989 | S. cerevisiae deletion strains, locus YPL241C, strain CIN2, active compounds read low 1.01 | S. cerevisiae deletion strains, locus YPL256C, strain CLN2, active compounds read low 0.978 | S. cerevisiae deletion strains, locus YPR119W, strain clb2, active compounds read low 1 | S. cerevisiae deletion strains, locus YPR141C, strain kar3, active compounds read low 1 | S. cerevisiae deletion strains, locus YPR163C, strain tif3, active compounds read low 0.995 | S. cerevisiae deletion strains, locus YPR167C, strain met16, active compounds read low 0.999 | S. cerevisiae deletion strains, strain wtn01, active compounds read low 1.05 | S. cerevisiae strains, strain wild type, active compounds read low 1.02
